GPR151 ag: activators of human GPR151; Q8TDV0; PathHunter beta-arrestin GPR151 cells, luminescence; activation, % at 11.2 µM; hit rate 1% among 650,000; AID 1508602; in the data active means activation above about 4.9%
FBW7 activator: activators of human E3 ligase FBW7. hit rate 0.13% among 650,000. normalized activity (activation), % at 26.1 µM. AlphaScreen FBW7–phospho-cyclin E peptide binding, activator screen. AID 1259310; in the data active means normalized activity above about 1.9%;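 further: purified mutant Fbw7 with reduced substrate affinity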
TEAD-YAP block: TEAD-YAP interaction inhibition; HEK-TIYL cells, TEAD-Gal4/YAP UAS-luciferase luminescence; inhibition, % at 9.12 µM; hit rate 1.4% among 640,000; AID 1259422; in the data active means inhibition above about 32%
MITF inh: inhibitors of human MITF. inhibition, % at 2.6 µM. hit rate 0.91% among 650,000. AlphaScreen MITF homodimerization, bead proximity signal. AID 1259374. O75030; in the data active means inhibition above about 50%
Target sequence (O75030 whole entry, looked up): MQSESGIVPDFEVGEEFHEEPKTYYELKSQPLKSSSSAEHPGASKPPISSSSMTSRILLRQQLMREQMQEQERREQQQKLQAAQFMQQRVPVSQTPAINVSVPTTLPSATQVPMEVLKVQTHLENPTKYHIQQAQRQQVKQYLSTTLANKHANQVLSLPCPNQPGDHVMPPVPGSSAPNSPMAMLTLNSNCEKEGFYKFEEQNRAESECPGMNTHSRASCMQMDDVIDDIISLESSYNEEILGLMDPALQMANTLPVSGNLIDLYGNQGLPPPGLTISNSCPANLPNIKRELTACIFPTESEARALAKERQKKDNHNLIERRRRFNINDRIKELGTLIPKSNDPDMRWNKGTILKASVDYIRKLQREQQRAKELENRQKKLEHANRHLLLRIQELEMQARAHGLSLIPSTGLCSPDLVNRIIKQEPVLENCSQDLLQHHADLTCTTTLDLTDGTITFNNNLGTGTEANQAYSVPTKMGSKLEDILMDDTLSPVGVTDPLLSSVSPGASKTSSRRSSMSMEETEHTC
Of the large screens only hits and unclear results are named; the others gave an inactive call. Sampled rows, rich in hits. Any-hit rate of the full collection: about 3.5%.

N[C@H](Cc1ccc(F)c(F)c1)c1nc2ccc(-c3cn[nH]c3)cc2c(=O)[nH]1	TEAD-YAP block 76
Cc1cc(OCC(=O)Nc2ccc3oc(-c4ccccc4Br)nc3c2)cc(C)c1Cl	FBW7 activator 2.0
O=C1CCCN1CCCNc1nc(N2CCCC2CO)nc2c1ncn2-c1ccccc1 (centres undefined)	TEAD-YAP block 47
COc1ccc(-c2cccc(C(=O)NCCCN3CCCC3=O)c2)cc1	none
CC(C)C[C@@H]1NC(=O)[C@H]2CN(Cc3cccc4ncccc34)CCN2C1=O	none
Cc1ccsc1C(=O)OCC(=O)c1cc(C)n(C)c1C	TEAD-YAP block 66
Cc1cccc(N=C(NN)c2ccc3ccccc3n2)c1	TEAD-YAP block 66
O=C(NC1CCCC1)c1cc(-c2cccc(O)c2)on1	TEAD-YAP block 70
OC(COc1ccccc1F)CN1CCN(c2ccccc2)CC1 (centres undefined)	none
CCOc1ccc(NC(=O)c2cc(S(=O)(=O)NCc3ccccc3Cl)ccc2F)cc1	TEAD-YAP block 44.9
Cc1cc(C)n2nc(SCC(=O)N(C3CCCCC3)C3CCS(=O)(=O)C3)nc2n1 (centres undefined)	none
CCOc1ccc(C2=C(C)SC3=NS(=O)(=O)CCN32)cc1	none
c1ccc(-n2cnc3c(NCCN4CCOCC4)nc(Nc4ncccn4)nc32)cc1	none
Cc1cc(I)cc2c1NC(C(=O)O)C1CC=CC21 (centres undefined)	none
C/C(=N\NC(=O)C1COc2ccccc2O1)c1ccco1 (centres undefined)	TEAD-YAP block 39.1
Cc1nc(C)n(-c2ccc(Nc3cc4cc(-c5cn[nH]c5)ccc4cn3)cc2)n1	TEAD-YAP block 85
CN1C=CC(=C2C(=O)c3ccccc3C2=O)C=C1	none
CC(=O)Nc1ccc(Nc2nc(N3CCCC3CO)nc3c2ncn3C2CCCCC2)cc1 (centres undefined)	none
CN(C)C1C(=O)C(C(N)=O)=C(O)C2(O)C(=O)C3=C(O)c4c(O)ccc(Cl)c4C(O)C3CC12 (centres undefined)	none (no result: TEAD-YAP block)
CCCC(=O)NC(c1ccccc1)c1ccc2cccnc2c1O (centres undefined)	TEAD-YAP block 84.6
CCOC(=O)CSc1nnc(NC(=O)COc2ccc(Cl)cc2Cl)s1	none
CC(C)CC(c1nnnn1C1CCCC1)N1CCN(C(=O)c2ccco2)CC1 (centres undefined)	TEAD-YAP block 55.2
CCCC(=O)N1CCC(O)(c2cccc(F)c2)CC1	none
O=C(Nc1ccc(C23CC4CC(CC(C4)C2)C3)cc1)c1cccc(Cl)c1	TEAD-YAP block 60
CC(=O)Nc1ccc(Nc2nc(-c3cccc(N)c3)nc3c2ncn3C(C)C)cc1	TEAD-YAP block 38
CCCCNCCOCCOc1cccc(C(C)C)c1	none
O=C(COC(=O)c1ccc(F)cc1)c1ccc(Br)cc1	none
COc1cc(C(=O)Nc2ccccc2F)ccc1OCc1cccc(F)c1	none
CC(=O)c1cccc(-c2nc(NCc3cccnc3)c3ncn(C(C)C)c3n2)c1	TEAD-YAP block 59
O=C(Nc1ccc2oc(-c3cccc4c(Br)cccc34)nc2c1)c1ccccc1[N+](=O)[O-]	TEAD-YAP block 43
CCN1CCCC1CNCc1ccccc1Cl (centres undefined)	none
CCOC(=O)c1c(NC(=O)/C(C#N)=C/c2cccnc2)sc(C)c1C	FBW7 activator 2.0
CCN(C(=O)c1coc(=O)c2ccccc12)c1ccccc1F	TEAD-YAP block 35
O=C(NCc1ccco1)c1c[nH]c2ccc(S(=O)(=O)N3CCN(c4ccc(F)cc4)CC3)cc2c1=O	none
COc1cc(Nc2cc(Nc3ccccn3)nc(N)n2)cc(OC)c1OC	TEAD-YAP block 44
COc1ccc(-c2nc(Nc3ccc(NC(C)=O)cc3)c3ncn(C(C)C)c3n2)cn1	TEAD-YAP block 35
O=C(NCCc1nnc2n1CCN(Cc1cccc3ccccc13)CC2)C1CCCO1 (centres undefined)	none
COc1cccc(-n2c(N)c(C(=O)Nc3ccccc3C)sc2=S)c1	none
CCOc1ccc(C(=O)COC(=O)c2ccccc2[N+](=O)[O-])cc1	none
C=CCOC(=O)C1=C(C)NC2=C(C(=O)CCC2)C1c1cc(OC)c(OC)cc1[N+](=O)[O-] (centres undefined)	TEAD-YAP block 32
COc1cc(-c2cnc3ccc(NCc4cccs4)nn23)ccc1O	TEAD-YAP block 40
CCOC(=O)CCN(Cc1ccccc1)S(=O)(=O)c1ccc([N+](=O)[O-])cc1	none
CC(=O)N1CCc2c(sc(NC(=O)/C=C/c3ccccc3Cl)c2C#N)C1	TEAD-YAP block 49.5
CCOc1ccc2[nH]cc(C(=O)NCc3cccnc3)c(=O)c2c1	TEAD-YAP block 41
CCN(CC)c1ccc(/C=N/Nc2ncnc3nc[nH]c23)cc1	TEAD-YAP block 76
Cc1ccc(C)c(NC(=O)C2CC3c4ccccc4C2c2ccccc23)c1 (centres undefined)	FBW7 activator 2.0
COc1ccc(-c2csc(Nc3ccccc3OC)n2)c(OC)c1	none
c1ccc(-n2cnc3c(NCCN4CCOCC4)nc(Nc4ccccn4)nc32)cc1	TEAD-YAP block 35
CCOC(=O)c1c(C)c(C(=O)Nc2ccc(OC)cc2)c(C)n1CC	TEAD-YAP block 47
CCOc1cccc2cc(-c3csc(Nc4ccccc4Cl)n3)c(=O)oc12	none
CSCC(=O)N1CCCC(CNC(=O)c2ccc(-c3ccccc3)cc2)C1 (centres undefined)	none
O=C(NC(=S)Nc1ncccn1)c1cc2ccccc2oc1=O	none
Cc1csc(Sc2ccc([N+](=O)[O-])cc2C(=O)OCC(=O)Nc2cc(C)on2)n1	none
CCOC(=O)c1sc(NC(=O)CN2CCCCC2C)c(C(=O)OCC)c1C (centres undefined)	none
Cc1ccc(C)c(NC(=O)CSc2cn(CCNC(=O)c3cccs3)c3ccccc23)c1	none
O=C(CCCCC(=O)NNC(=O)CCc1ccccc1)NNC(=O)CCc1ccccc1	FBW7 activator 2.3
CCOc1ccc(-c2nc(-c3ccccn3)no2)cc1	TEAD-YAP block 98
COc1ccc(-c2cc(C(F)(F)F)n3nc(C(=O)NC(C)(C)CC(C)(C)C)cc3n2)cc1OC	none
O=C(NCc1ccc(F)cc1)c1ccc(N2CCOCC2)c([N+](=O)[O-])c1	none
Cc1ccc(C(=O)COC(=O)c2ccccc2[N+](=O)[O-])cc1	TEAD-YAP block 90.3
COc1cc(Nc2nc(NCCCN3CCCC3=O)c3ncn(-c4ccccc4)c3n2)cc(OC)c1OC	TEAD-YAP block 49
COc1ccc(CN2CCN(C(=O)c3ccc(F)cc3)CC2)c(OC)c1	none
c1ccc2c(c1)ncn2CC1CCCCC1	none
O=[N+]([O-])c1cc2c(cc1C=Nc1ccc(O)cc1)OCO2	MITF inh 53
COC(=O)C1=C(C)N(c2ccc(Cl)cc2)C(=O)/C1=C\c1ccco1	none
COCCN(Cc1cccc(OC)c1)C(=O)c1nc2ccc(-c3cn[nH]c3)cc2s1	none
O=C(/C=C/c1ccccc1[N+](=O)[O-])NCc1ccco1	none
COc1cccc(-c2csc3nnc(SCC(=O)c4ccc(NC(C)=O)cc4)n23)c1	FBW7 activator 13.1
CC1=CC(C)(C)N2C(=O)C(=O)c3cc(O)cc1c32	TEAD-YAP block 54
Cc1sc2nc(CSc3n[nH]c(N)n3)[nH]c(=O)c2c1C	none
COc1cc(C(Nc2cccc(C)n2)c2ccc3ccc(C)nc3c2O)cc(OC)c1O (centres undefined)	TEAD-YAP block 33.0

Screens deposited in PubChem BioAssay by The Scripps Research Institute Molecular Screening Center.
